The campaign covered roughly 5,500 compounds. About 2,000 (36%) were called active. Another 18% or so got no clear call; they are omitted. Rule as the data show it: active = normalized growth mostly below about 0.91 (no sharp cut-off); inconclusive = no clear call, values can overlap the other calls; inactive = mostly above about 0.92. The list shows a part of the results.
Assay: chemical genetic growth profiling, strain panel (AID 1159580);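 also: tested at 20 µM; growth read once vehicle control cultures reached saturation at 30 °C; 1 = growth at the plate median or of vehicle wells; lower values mean less growth of the strain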
Details: S. cerevisiae deletion strains, growth OD

Measured: normalized growth

COP(=O)(OC)C(O)C(Cl)(Cl)Cl (stereo not drawn)
inactive: locus YHR030C, strain SLT2, active compounds read low 0.998 | locus YHR079C, strain IRE1, active compounds read low 1.03 | locus YJL095W, strain BCK1, active compounds read low 1.01 | locus YJR066W, strain TOR1, active compounds read low 0.938 | locus YLR113W, strain HOG1, active compounds read low 1 | locus YNL183C, strain NPR1, active compounds read low 0.962 | locus YOR231W, strain MKK1, active compounds read low 1.03 | locus YPL256C, strain CLN2, active compounds read low 0.988

From PubChem BioAssay AID1159580 (chemical genetic matrix, 2015)
